Four molecules from PubChem BioAssay (NCATS) can be followed below.

Inconclusive results are not listed. Activity calls are given as the source filed them. Calls follow the shape of the dose curve; as a rule, active = well fitted inhibition curve with a large enough effect; inconclusive = small, poorly fitted or top-dose-only effect; inactive = no such curve, though single readings can be large or run the other way.

The assay is described as follows: qHTS assay for measurement of the activity of small molecule inhibitors on Zika virus induced Caspase-3 activity in human iPSC derived neural progenitor cells (hNPCs) (AID 1224857). Also: nearly all actives have a fitted effect of over 65% in size. The settings on record: hNPCs ZIKV-induced caspase-3/7, Caspase-Glo luminescence, 6 h; series mostly up to 45.7 µM. Put shortly:
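In medium with heparin 2 ug/ml and cyclopamine 2 uM, hNPCs (350 cells/well) received compound for one hour and then Zika virus at 2 FFU/cell; caspase activity was measured by Caspase-Glo 3/7 luminescence 6 h post-infection.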
In general terms: In qHTS, concentration-response curves come from the screen itself.
Consider `CCCCOCCOCCOCc1cc2c(cc1CCC)OCO2`, for which the molecule was classed as inactive.
To `Nc1nc(N)c2nc(-c3ccccc3)c(N)nc2n1` belongs “inactive”.
The value for `CC(N=C(NC#N)Nc1ccncc1)C(C)(C)C` (centres undefined) was “inactive”.
To `CCCCNC(=O)NS(=O)(=O)c1ccc(C)cc1` belongs “inactive”.
